Assay [1] can be described thus: Quantitative High-Throughput drug screen in 47 multiple myeloma cell lines against the NCATS MIPE library collection: Karpas417_ECACC cell viability assay (AID 1918961). Note: potency is the fitted concentration of half-maximal effect. The conditions noted are these: Karpas417 myeloma viability, CellTiter-Glo ATP luminescence, 48 h; viability (% of DMSO): at 45.8 µM (top of the series). In short, it runs like this: (§1)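 CellTiter-Glo ATP luminescence gave viability after 48 h compound treatment at 37C of 500 multiple myeloma cells per well. Normalisation used DMSO-only wells as 100% and media-only wells as 0% viability; primary qHTS of approved and investigational drugs.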
For orientation: Cellular ATP, detected with luciferase, serves as a proxy for viable cell number.

A short description of assay [2]: Quantitative High-Throughput drug screen in 47 multiple myeloma cell lines against the NCATS MIPE library collection: JIM3_ECACC cell viability assay (AID 1918963; note: nearly all actives have a fitted effect of over 35% in size; note: potency is the fitted concentration of half-maximal effect). In short, it runs like this:
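Myeloma cells (500 per well) were exposed to MIPE 4.0 compounds by pin transfer and incubated 48 hours at 37C, 5% CO2. Viability was read as ATP by CellTiter-Glo luminescence, normalised to DMSO (100%) and media-only (0%) wells.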

Assay [3] can be described thus: Quantitative High-Throughput drug screen in 47 multiple myeloma cell lines against the NCATS MIPE library collection: INA6_PLB cell viability assay (AID 1918965; note: nearly all actives have a fitted effect of over 55% in size; note: potency is the fitted concentration of half-maximal effect). In short, it runs like this:
as §1

A short description of assay [4]: Quantitative High-Throughput drug screen in 47 multiple myeloma cell lines against the NCATS MIPE library collection: JJN3_DSMZ cell viability assay (AID 1918966; note: nearly all actives have a fitted effect of over 50% in size; note: potency is the fitted concentration of half-maximal effect). In a few lines:
as §1

Assay [5] can be described thus: Quantitative High-Throughput drug screen in 47 multiple myeloma cell lines against the NCATS MIPE library collection: Karpas25_ECACC cell viability assay (AID 1918968; note: nearly all actives have a fitted effect of over 35% in size; note: potency is the fitted concentration of half-maximal effect). In a few lines:
as §1

The nature of assay [6]: Quantitative High-Throughput drug screen in 47 multiple myeloma cell lines against the NCATS MIPE library collection: KMS27_JCRB cell viability assay (AID 1918970). Note: nearly all actives have a fitted effect of over 30% in size. Note: potency is the fitted concentration of half-maximal effect. The conditions noted are these: KMS27 myeloma cells, CellTiter-Glo ATP viability, 48 h; viability (% of DMSO): at 45.8 µM (top of the series). In short, it runs like this:
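KMS27_JCRB myeloma cells, 500 per well, exposed 48 h at 37 C, 5% CO2 to MIPE 4.0 compounds. Viability from ATP by CellTiter-Glo luminescence, normalized to DMSO (100%) and medium-only (0%) wells.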

The nature of assay [7]: Quantitative High-Throughput drug screen in 47 multiple myeloma cell lines against the NCATS MIPE library collection: KMS26_JCRB cell viability assay (AID 1918975). Note: nearly all actives have a fitted effect of over 45% in size. Note: potency is the fitted concentration of half-maximal effect. In a few lines: (§2)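 Relative luminescence from CellTiter-Glo served as the viability signal, referenced to DMSO-treated (100%) and cell-free medium (0%) controls. Treatment lasted 48 hours at 37C with 500 cells per well.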

The nature of assay [8]: Quantitative High-Throughput drug screen in 47 multiple myeloma cell lines against the NCATS MIPE library collection: MOLP8_DSMZ cell viability assay (AID 1918977). Note: nearly all actives have a fitted effect of over 45% in size. Note: potency is the fitted concentration of half-maximal effect. In short, it runs like this: (§3)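 ATP-based CellTiter-Glo luminescence after 48 h drug exposure (37 °C, 5% CO2) of 500 myeloma cells per well. DMSO-only wells set 100% viability, media-only wells 0%; MIPE 4.0 library added by pin tool.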

A short description of assay [9]: Quantitative High-Throughput drug screen in 47 multiple myeloma cell lines against the NCATS MIPE library collection: NCIH929_DSMZ cell viability assay (AID 1918978). Note: nearly all actives have a fitted effect of over 35% in size. Note: potency is the fitted concentration of half-maximal effect. In a few lines:
as §3

Assay [10] in a line: Quantitative High-Throughput drug screen in 47 multiple myeloma cell lines against the NCATS MIPE library collection: OCIMY1_PLB cell viability assay (AID 1918979). Note: nearly all actives have a fitted effect of over 35% in size. Note: potency is the fitted concentration of half-maximal effect. In a few lines: as §3
Assay [11] can be described thus: Quantitative High-Throughput drug screen in 47 multiple myeloma cell lines against the NCATS MIPE library collection: H1112_PLB cell viability assay (AID 1918967; note: nearly all actives have a fitted effect of over 30% in size; note: potency is the fitted concentration of half-maximal effect). In short, it runs like this:
as §1

Assay [12] can be described thus: Quantitative High-Throughput drug screen in 47 multiple myeloma cell lines against the NCATS MIPE library collection: KMS12PE_JCRB cell viability assay (AID 1918972). Note: nearly all actives have a fitted effect of over 30% in size. Note: potency is the fitted concentration of half-maximal effect. In short, it runs like this:
as §1

The nature of assay [13]: Quantitative High-Throughput drug screen in 47 multiple myeloma cell lines against the NCATS MIPE library collection: KMS20_JCRB cell viability assay (AID 1918973). Note: nearly all actives have a fitted effect of over 45% in size. Note: potency is the fitted concentration of half-maximal effect. In a few lines:
as §1

Assay [14] can be described thus: Quantitative High-Throughput drug screen in 47 multiple myeloma cell lines against the NCATS MIPE library collection: MMM1_PLB cell viability assay (AID 1918976). In a few lines:
as §3

A short description of assay [15]: Quantitative High-Throughput drug screen in 47 multiple myeloma cell lines against the NCATS MIPE library collection: MM1S_ATCC cell viability assay (AID 1918980). Note: nearly all actives have a fitted effect of over 45% in size. Note: potency is the fitted concentration of half-maximal effect. In a few lines: as §3
A short description of assay [16]: Quantitative High-Throughput drug screen in 47 multiple myeloma cell lines against the NCATS MIPE library collection: MM1R_ATCC cell viability assay (AID 1918981). Note: nearly all actives have a fitted effect of over 35% in size. Note: potency is the fitted concentration of half-maximal effect. In a few lines: as §3
Assay [17] in a line: Quantitative High-Throughput drug screen in 47 multiple myeloma cell lines against the NCATS MIPE library collection: JIM1_ECACC cell viability assay (AID 1918964). In short, it runs like this: as §1
A short description of assay [18]: Quantitative High-Throughput drug screen in 47 multiple myeloma cell lines against the NCATS MIPE library collection: KMS12BM_JCRB cell viability assay (AID 1918971). Note: nearly all actives have a fitted effect of over 35% in size. Note: potency is the fitted concentration of half-maximal effect. In short, it runs like this: as §2
Assay [19] can be described thus: Quantitative High-Throughput drug screen in 47 multiple myeloma cell lines against the NCATS MIPE library collection: KMS21BM_JCRB cell viability assay (AID 1918974). Note: potency is the fitted concentration of half-maximal effect. The conditions noted are these: ATP luminescence, 48 h; viability: at 45.8 µM (top of the series). In a few lines: as §1

Inconclusive results are not listed. Calls of active or inactive are those of the source. Calls come from the whole dose curve; as a rule, active = well fitted curve in the direction sought with a large enough effect; inconclusive = small, poorly fitted or top-dose-only effect, or another doubt; inactive = no such curve, though single readings can be large; an effect the other way counts as inactive or inconclusive.

Regarding `Cc1cc(O)c2c(c1)C(=O)c1cccc(O)c1C2=O`, in [1], the viability (% of DMSO) is 136% (active). In addition, the Potency result in assay [2], in assay [3], in assay [4], in assay [5], in assay [6] and in assay [7] was “inactive” each time. Further, the Potency entry in assay [8], in assay [9] and in assay [10] was “inactive” each time.
As to `COc1cccc2c1C(=O)c1c(O)c3c(c(O)c1C2=O)C[C@@](O)(C(=O)CO)C[C@@H]3O[C@H]1C[C@H](N)[C@H](OC2CCCCO2)[C@H](C)O1` (stereo partly drawn), the Potency entry in assay [1], in [6] and in [12] was “inactive” in each case. The Potency in [2] is 3720 nM (active); in assay [3], 469 nM (active); in [4], 1870 nM (active); in [11] it was 1480 nM (active); in assay [5], 1050 nM (active); in assay [13] it was 1180 nM (active). In addition, the Potency is 2960 nM (active) in [7]; 1180 nM (active) in assay [14]; 1180 nM (active) in assay [8]; 935 nM (active) in assay [9]; 14800 nM (active) in assay [10]; 132 nM (active) in assay [15]. In addition, the Potency in assay [16] was 296 nM (active).
With `CC(=O)OC[C@@H]1O[C@@H](n2ccc(=O)[nH]c2=O)[C@H](OC(C)=O)[C@H]1OC(C)=O`, the Potency result in assay [1], in assay [2], in assay [17], in assay [4], in [11] and in assay [6] was “inactive” in each case. The Potency entry in assay [18], in [12], in [7], in assay [8], in assay [9] and in [10] was “inactive” each time. In addition, the Potency entry in [15] and in assay [16] was “inactive” in each case.
Turning to `CC(C)Oc1ccc(C(=O)N[C@H](CNC(=O)CN(C)C)Cc2ccc(-c3cn4cccc([C@H](C)O)c4n3)cc2)cc1Cl`, the Potency result in assay [1] and in assay [4] was “inactive” in each case. Moreover, the Potency was 209 nM (active) in [2]; 74.3 nM (active) in [3]; 132 nM (active) in assay [5]; 833 nM (active) in [6]; 743 nM (active) in [18]; 469 nM (active) in assay [12]. For the same compound, the Potency in assay [13] was 235 nM (active); in assay [10], 2640 nM (active); in assay [15] it was 6620 nM (active); in assay [16], 590 nM (active).
Take `CC(C)(N)c1ccc(-c2nc3ccccc3nc2-c2ccccc2)cc1`: the Potency in [1] is 372 nM (active); in assay [2], 18700 nM (active); in assay [3] it was 9350 nM (active); in [4], 20900 nM (active); in assay [11] it was 14800 nM (active); in assay [5] it was 16600 nM (active). In addition, the Potency in assay [6] is 18700 nM (active); in [18], 26400 nM (active); in [12], 7430 nM (active); in assay [13], 4180 nM (active); in assay [7] it was 26400 nM (active); in assay [14] it was 18700 nM (active). Besides, the Potency in [9] was 4690 nM (active); in [10], 23500 nM (active); in assay [15] it was 18700 nM (active); in [16], 26400 nM (active).
`CNC(=O)Nc1ccc(-c2nc(N3CC4CCC(C3)O4)c3cnn(C4CCC5(CC4)OCCO5)c3n2)cc1`: the Potency in assay [1] is 6.6 nM (active); in assay [2], 418 nM (active); in assay [3], 41.8 nM (active); in [4] it was 11.8 nM (active); in assay [5], 10.5 nM (active); in assay [18], 6.6 nM (active). The Potency is 74.3 nM (active) in assay [12]; 10.5 nM (active) in assay [13]; 41.8 nM (active) in assay [19]; 1180 nM (active) in assay [7]; 9.3 nM (active) in assay [14]; 9.3 nM (active) in assay [8]. For the same compound, the results for the Potency in assay [10], in assay [15] and in assay [16] were 935 nM (active), 14.8 nM (active) and 41.8 nM (active), respectively.
In the case of `CCc1cc(C(C)=NOCc2ccc(C3CCCCC3)c(C(F)(F)F)c2)ccc1CN1CC(C(=O)O)C1`, the Potency in [1] is 59 nM (active); in assay [11], 14800 nM (active). The Potency entry in assay [3], in assay [8] and in assay [15] was “inactive” in each case.
As to `O=C(c1ccc(F)cc1)N1CCC[C@H](c2nc(-c3ccc(F)cc3)no2)C1`, the Potency entry in assay [1], in [17], in [3], in assay [4], in [11] and in assay [5] was “inactive” throughout. Besides, the Potency entry in assay [6], in [12], in assay [13], in [7], in assay [8] and in [9] was “inactive” throughout. The Potency result in assay [10] and in assay [16] was “inactive” in each case.
`CCOc1cc2c(c(F)c1OCC)C(=N)N(CC(=O)c1cc(N3CCOCC3)c(OC)c(C(C)(C)C)c1)C2`: in [1], the Potency result was “inactive”. The Potency was 9350 nM (active) in assay [2]; 11800 nM (active) in assay [3]; 18700 nM (active) in assay [4]; 11800 nM (active) in assay [11]; 9350 nM (active) in assay [5]; 18700 nM (active) in assay [18]. Moreover, the Potency is 9350 nM (active) in [13]; 18700 nM (active) in [7]; 10500 nM (active) in [14]; 14800 nM (active) in assay [9]; 20900 nM (active) in [10]; 14800 nM (active) in [15]. In addition, the Potency in assay [16] was 20900 nM (active).
On to `C[C@@H](NCc1cc2ccccc2[nH]1)c1cccc2ccccc12`, for which the Potency entry in assay [1], in [2], in assay [4], in assay [18], in [13] and in assay [8] was “inactive” each time. Besides, the Potency result in [9] and in assay [16] was “inactive” throughout. The Potency in assay [3] is 4690 nM (active).
Regarding `CCOC(=O)C=C[C@H](C[C@@H]1CCNC1=O)NC(=O)[C@@H](CC(=O)[C@@H](NC(=O)c1cc(C)on1)C(C)C)Cc1ccc(F)cc1`, the Potency result in [1], in assay [2], in assay [4], in assay [11], in assay [5] and in [6] was “inactive” each time. For the same compound, the Potency entry in assay [12], in assay [13], in assay [7], in assay [9], in assay [10] and in assay [15] was “inactive” each time. Besides, the Potency result in [16] is “inactive”.

Source of the values: PubChem BioAssay (NCATS).
